# Assay results: paper PMC5540273 (PLoS ONE, 2017)
# Experiments:
# Settings in all cases: concentration: 1 μM, replicates: in singlicate; n = 1
# [1] = test system: ZAK
# [2] = test system: ZAP70
# [3] = test system: T1, p38-alpha
# T1 construct: gene MAPK14
# [4] = test system: T2, p38-beta
# T2 construct: gene MAPK11
# [5] = test system: p38-delta
# [6] = test system: T3, p38-gamma
# T3 construct: gene MAPK12
# 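Further: KINOMEscan kinase panel screen.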
SMILES,%Inh [1] [%],%Inh [2] [%],%Inh [3] [%],%Inh [4] [%],%Inh [5] [%],%Inh [6] [%]
Cc1ccc(NC(=O)c2ccc(Cl)c(Cl)c2)cc1-c1ccc(C(=O)Nc2ccncc2)cc1 [GSK1398460],49,0,0,12,24,0
COc1ccc(C2=C(Nc3cccc(O)c3)C(=O)NC2=O)cc1 [SB-390766],7,0,23,0,94.4,0
Cc1ccc(Nc2ccnc(Nc3ccc(C)c(F)c3)n2)cc1O.Cl [GW582868],2,0,0,0,30,0
CNc1nccc(-c2ccc3c(N)n[nH]c3c2)n1 [GSK2206003],22,0,6,0,22,25
O=C1NC(=O)C(c2ccccc2Cl)=C1Nc1cccc(Cl)c1 [SB-342409],21,0,0,0,28,0
CN(c1ccc(F)c(NC(=O)c2cccc(OC(C)(C)C#N)c2Cl)c1)c1ccc2nc(NC(=O)C3CC3)sc2n1,64,0,70,6,0,37
CC(C)c1nc(-c2cccc(NS(=O)(=O)c3c(F)cccc3F)c2)c(-c2ccnc(Nc3ccc(N4CCOCC4)nc3)n2)s1.Cl [GSK1723980],98.6,0,27,10,0,0
Cc1ccc(NC(=O)c2ccnc(N3CCCCC3)c2)cc1-c1ccc(C(=O)NCC2CC2)cc1 [GW775610],21,0,99.9,100,2,62
O=C(O)C(F)(F)F.O=c1[nH]ccc2nc(N[C@@H]3CCNC3)nc(Nc3ccc4c(c3)S(=O)(=O)CC4)c12 [GSK2181306],0,1,0,0,44,23
COc1cccc(NC(=O)NCCNc2ccnc(Nc3ccc(F)cc3)n2)c1 [GSK1379879],34,17,0,0,59,0
CN(c1ccc2c(c1)nc(NCc1ccccc1)n2C)c1ccnc(Nc2ccc(CS(C)(=O)=O)cc2)n1.Cl [GW811603],4,27,2,0,27,0
Cc1ccc(-c2ccc3occ(-c4ccc(S(C)=O)cc4)c3c2)nn1 (stereo not drawn),0,13,0,10,0,0
Fc1cc(Cl)ccc1Nc1ccnc2cc(-c3ccc(CN4CCSCC4)o3)ccc12 [GW560106],52,0,35,0,36,0
Nc1ncnc2scc(-c3ccc(NC(=O)Cc4cc(F)ccc4F)cc3)c12.O=C(O)C(F)(F)F [SB-731254-M],4,0,0,7,0,41
CCn1cnc2c(NCc3ccccc3)ncnc21 [SKF-96418],0,30,0,0,0,0
CC(=O)Nc1cn2nc(Oc3cccc(NC(=O)c4cccc(C(F)(F)F)c4)c3)ccc2n1,98.6,0,32,28,0,34
CCNc1nccc(-c2c(-c3ccc(F)cc3)ncn2C2CCN(C)CC2)n1,7,0,99.8,63,0,36
Cl.Cl.NCC(NC(=O)c1cc(-c2cccnc2)c(-c2ccnc3[nH]ccc23)s1)c1ccccc1 (stereo not drawn) [GSK1323434],7,0,31,0,21,32
O=C(O)C(F)(F)F.O=c1[nH]ccc2nc(N[C@@H]3CCNC3)nc(Nc3cc(Cl)cc(Cl)c3)c12 [GSK2188764],0,1,0,0,18,23
Cc1ccc(NC(=O)c2cccc(N3CCCCC3)c2)cc1-c1ccc(C(=O)NCC2CC2)cc1 [GSK1917008],33,0,99.9,99.4,46,50

SMILES,%Inh [1] [%],%Inh [2] [%],%Inh [3] [%],%Inh [4] [%],%Inh [5] [%],%Inh [6] [%]
c1ccc(Oc2ccc(Nc3ccnc4cc(-c5ccc(CN6CCCCC6)o5)ccc34)cc2)nc1 [GW567143],66,0,0,0,0,0
Cc1cccc(Nc2nc(NCCN)ncc2C(N)=O)c1 [GSK1292139],0,74,45,0,24,0
N#CC1(c2cccc(C(=O)Nc3cccc(Oc4ccc5nc(NC(=O)C6CC6)sc5n4)c3)c2)CC1,90,0,40,36,0,26
N#Cc1cnc2cc(-c3cnc(CNCCN4CCOCC4)s3)ccc2c1Nc1ccc(Oc2ccccc2)cc1 [GW664114],95.6,59,0,0,37,0
COc1cccc(CC(=O)N2CCc3cc(-c4cn(C)c5ncnc(N)c45)ccc32)c1 [GSK2608899],0,0,0,0,48,0
Cc1ccc(O)cc1Nc1ccnc2ccc(C(C)(C)C)cc12 [GW856805],0,15,1,16,0,41
CC(C)(C)c1ccc(C(=O)Nc2cn3cc(-n4ccnc4)ccc3n2)cc1,7,0,11,9,21,0
CN(C)c1ncnc2nc[nH]c12 [SKF-31736],0,7,7,0,0,2
O=C(Nc1n[nH]c2nc(-c3cccc(O)c3)ccc12)C1CC1 [SB-711805],25,23,7,18,0,12
Cn1cc(-c2ccc3c(c2)CCN3C(=O)Cc2cc(F)cc(C(F)(F)F)c2)c2c(N)ncnc21 [GSK2635225],11,0,0,0,46,0
O=C(Nc1n[nH]c2nc(-c3ccccc3O)ccc12)C1CC1 [SB-711880],0,0,0,0,0,39
COc1cc(Nc2nccc(N3CCC(NC(=O)Nc4ccc5c(c4)OCO5)C3)n2)cc(OC)c1OC (stereo not drawn) [GSK1379766],34,0,0,0,24,0
Cc1cc(-c2ccnc(Nc3cccc(C#N)c3)n2)cc(C)c1O [GSK1440913],16,2,0,0,99.7,91.6
Cl.N#CCc1ccc(Nc2nccc(Nc3ccc(Oc4ccccc4)cc3)n2)cc1 [GW639905],45,0,0,0,5,0
COc1cccc(-c2nc(-c3ccccc3)[nH]c2-c2ccncc2)c1 [SB-610250],5,0,98.2,32,44,0
COC(=O)Nc1nc2cc(Oc3ccc(NC(=O)Nc4cccc(SC)c4)cc3)ccc2[nH]1.Cl [GW697999],96.3,0,54,0,28,4
O=C(Nc1n[nH]c2nc(-c3ccccc3)ccc12)C1CC1 [SB-708999],15,19,10,29,25,2
Cn1cc(-c2ccc3c(c2)CCN3C(=O)Cc2cc(F)cc(F)c2F)c2c(N)ncnc21 [GSK2634140],0,0,0,0,14,2
COC(=O)Nc1nc2ccc(Oc3ccc(NC(=O)Nc4cc(C(F)(F)F)ccc4F)cc3)cc2[nH]1.Cl [GW654607],98,0,88,70,65,9
Nc1ncc(-c2ccc3nccc(-c4ccncc4)c3c2)cc1S(=O)(=O)N1CCCCC1 [GSK1693850],22,0,0,0,36,22
